From US20220289795, “EFFICIENT METHOD FOR PREPARING PPR PROTEIN AND USE OF THE SAME” (EditForce, Inc., published 2022)

Molecular target: T1, v3.1_PPR13 (Artificial Sequence)
T1 chain: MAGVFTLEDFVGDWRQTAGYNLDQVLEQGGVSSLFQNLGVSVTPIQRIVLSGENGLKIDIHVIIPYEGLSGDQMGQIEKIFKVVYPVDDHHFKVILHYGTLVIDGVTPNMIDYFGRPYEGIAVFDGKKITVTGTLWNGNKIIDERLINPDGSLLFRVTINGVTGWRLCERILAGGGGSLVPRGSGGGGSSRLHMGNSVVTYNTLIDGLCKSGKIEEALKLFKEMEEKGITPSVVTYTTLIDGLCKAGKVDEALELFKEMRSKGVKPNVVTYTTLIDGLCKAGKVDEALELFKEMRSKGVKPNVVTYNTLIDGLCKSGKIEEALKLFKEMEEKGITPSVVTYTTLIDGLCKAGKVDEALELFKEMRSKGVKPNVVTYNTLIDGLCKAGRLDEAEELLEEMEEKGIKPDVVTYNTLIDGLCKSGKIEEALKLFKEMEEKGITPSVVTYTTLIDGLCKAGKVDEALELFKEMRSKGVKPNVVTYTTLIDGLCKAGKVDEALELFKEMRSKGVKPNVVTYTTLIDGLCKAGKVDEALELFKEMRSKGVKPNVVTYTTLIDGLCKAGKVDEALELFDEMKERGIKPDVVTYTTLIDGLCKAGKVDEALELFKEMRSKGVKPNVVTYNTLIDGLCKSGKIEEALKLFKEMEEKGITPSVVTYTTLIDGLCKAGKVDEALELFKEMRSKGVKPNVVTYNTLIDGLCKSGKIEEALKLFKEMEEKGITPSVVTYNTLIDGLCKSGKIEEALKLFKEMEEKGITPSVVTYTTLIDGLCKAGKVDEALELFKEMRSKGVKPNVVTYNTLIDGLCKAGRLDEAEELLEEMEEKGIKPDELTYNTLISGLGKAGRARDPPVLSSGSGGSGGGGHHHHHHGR
Test: RPB-ELISA
Conditions: tags: N-terminal luciferase, C-terminal 6xHis; label: 5'-biotin; ssRNA
Description: RNA probes consisting of a designed 30-base sequence containing 18 bases of the target sequence and modified by biotinylation at the 5′ end (RNA_1, RNA_2, RNA_3, RNA_4, and RNA_5, SEQ ID NOS: 61 to 65) were synthesized (Grainer). To a streptavidin-coated plate (Thermo fisher), the 5′-end biotinylated RNA probes were added, reaction was allowed at room temperature for 30 minutes, and the plate was washed with a lysis buffer (20 mM Tris-HCl, pH 7.6, 150 mM NaCl, 5 mM MgCl₂, 0.5% NP-40, 1 mM DTT, 0.1% BSA). For background measurement, wells to which RNA was not added, but 100 μL of the lysis buffer, 1 μL of 100 mM DTT, and 1 μL of 40 unit/4 RNase inhibitor (Takara, 2313A) were added were also prepared. Then, 200 μL of a blocking buffer (20 mM Tris-HCl, pH 7.6, 150 mM NaCl, 5 mM MgCl₂, 0.5% NP-40, 1 mM DTT, 1% BSA) was added, and the plate surface was blocked at room temperature for 30 minutes. Then, 100 μL of E. coli lysate containing luciferase-fused PPR protein having a luminescence level of 1.5×10⁸ LU/μL was added to each well, and the binding reaction was allowed at room temperature for 30 minutes. The well was washed 5 times with 200 μL of a washing buffer (20 mM Tris-HCl, pH 7.6, 150 mM NaCl, 5 mM MgCl₂, 0.5% NP-40, 1 mM DTT). […] The background (luminescence signal value obtained with adding the PPR protein and without adding RNA) was subtracted from the luminescences of the samples to which a solution containing each RNA and PPR protein was added, and the obtained values were used as the binding powers between the PPR protein and RNA.
By using the V3.1 motif, PPR proteins for the same 23 kinds of target sequences were similarly prepared (SEQ ID NOS: 411 to 433 for the nucleotide sequences, and SEQ ID NOS: 434 to 456 for the amino acid sequences), and bindings of all the combinations were analyzed by using RPB-ELISA. The experimental method was the same as that used in Example 3.
GGUUAGAGAUACAGUGUG gave a binding signal of 20.6 log2 luminescence.
